Laboratory results as given in PubChem BioAssay AID588795 (National Center for Advancing Translational Sciences (NCATS), 2011).
Several values for one entry are separate records, joined by “and”; a condition that tells them apart may be missing. Identical values can stand only once. About 1,400 (0.36%) of roughly 390,000 compounds were called active. Where a call stands in place of a potency, no number is given. Not shown: some 2% with an inconclusive outcome. Calls follow the shape of the dose curve; as a rule, active = well fitted inhibition curve with a large enough effect; inconclusive = small, poorly fitted or top-dose-only effect; inactive = no such curve, though single readings can be large or run the other way. Many of the other results were omitted from the sample, so actives are more common in it than they were. More than one record can exist for a structure, and the calls need not agree.
Also: nearly all actives have a fitted effect of over 65% in size.
Potency is read from the fitted curve at half-maximal effect.

What follows are compounds tested against Flap endonuclease 1 (Homo sapiens) (UniProt P39748) (assay: qHTS Assay for the Inhibitors of Human Flap endonuclease 1 (FEN1).). Conditions: Recombinant FEN1 flap cleavage, fluorescence, 15 min; series mostly up to 114 µM.
Flap endonuclease 1 (Homo sapiens), sequence (P39748 whole entry, looked up): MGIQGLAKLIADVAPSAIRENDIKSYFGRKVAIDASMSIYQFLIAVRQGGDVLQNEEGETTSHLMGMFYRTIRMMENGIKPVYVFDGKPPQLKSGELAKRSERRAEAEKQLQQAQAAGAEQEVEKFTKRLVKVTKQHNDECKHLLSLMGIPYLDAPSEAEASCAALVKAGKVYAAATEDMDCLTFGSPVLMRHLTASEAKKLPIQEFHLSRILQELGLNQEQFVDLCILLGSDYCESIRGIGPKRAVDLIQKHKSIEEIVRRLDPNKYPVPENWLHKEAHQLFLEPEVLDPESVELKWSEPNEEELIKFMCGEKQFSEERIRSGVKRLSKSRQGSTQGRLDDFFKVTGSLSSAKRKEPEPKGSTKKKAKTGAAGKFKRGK
In short: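 Concentration–response screening of FEN1 (10 nM): 15 min compound preincubation at room temperature, reaction started with 50 nM substrate and read at 0 and 15 min. Corrected, normalized data were fitted by a four-parameter Hill equation.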
For `CCc1ccc(NC(=O)c2sc3nc4c(cc3c2N)CN(CC)CC4)cc1`, the Potency was “inactive”.
`CCOC(=O)N1CCN(C(=O)CNC(=O)Cc2ccc(Cl)cc2)CC1` was tested, and the Potency was “inactive”.
In the case of `Cc1nc([N+](=O)[O-])cn1CC(=O)Nc1ccc2c(c1)OCO2`, the Potency was “inactive”.
In the case of `O=C1CC(c2ccccc2)CC2=C1C(c1ccco1)n1nc(C(F)(F)F)nc1N2` (stereo not given), the Potency was “inactive”.
`Cc1csc[n+]1CCC1CCCCC1` was tested, and the Potency was “inactive”.
In the case of `CC(C)(C)n1ncc2c(=O)n(Cc3ccc(C(=O)c4ccccc4)cc3)cnc21`, the Potency was “inactive”.
With `COc1ccc(CCNC(=O)C(=O)NCC(c2ccco2)S(=O)(=O)c2cccs2)cc1OC` (stereo not given) the Potency was “inactive”.
With `O=C1CCC[C@@H]2C[C@@]3(C[C@@H]4CCN1[C@H]24)Nc1ccccc1NC3=NCc1ccccc1` the Potency was “inactive”.
With `O=C(CN1C(=O)c2cccc3cccc(c23)C1=O)N1CCCCC1` the Potency was “inactive”.
For `CCCCOc1ccc(C(=O)NO)cc1`, the Potency was “inactive”.
For `CN1C(=O)/C(=C/c2ccco2)SC1=Nc1cccc(C(=O)O)c1`, the Potency was 50.1 µM (active).
For `COc1cccc2c1C(=O)c1c(O)c3c(c(O)c1C2=O)CC(O)(C(C)=NNC(=O)c1ccc(Cl)c(Cl)c1)CC3OC1CC(N)C(O)C(C)O1` (stereo not given), the Potency was 44.7 µM (active).
`COc1ccccc1NC(=O)Nc1nnc(Cc2ccc(F)cc2)s1` was tested, and the Potency was “inactive”.
`OC(CBr)CN1CCCCC1` (stereo not given) was tested, and the Potency was “inactive”.
In the case of `C=CCn1c(=S)[nH]c2scc(-c3ccco3)c2c1=O`, the Potency was 39.8 µM (active).
For `CN(C)Cc1cn(-c2ccccc2)nc1-c1ccccc1`, the Potency was “inactive”.
For `C[N+]1(CC(=O)c2cccs2)CCOCC1`, the Potency was “inactive”.
For `O=c1cc(-c2ccccc2)n2c(SCc3ccccc3)nnc2[nH]1`, the Potency was “inactive”.
In the case of `CN(N=O)c1ccc(C=C2c3ccccc3-c3ccccc32)cc1`, the Potency was “inactive”.
With `CC(C)(C)n1ncc2c(=O)n(Cc3ccc(Cl)cc3)cnc21` the Potency was “inactive and 39.8 µM (active)”.
`O=C(O)c1cccc(N=NN2CCCCCC2)c1` was tested, and the Potency was “inactive”.
With `CCc1ccc(NC(=O)CN2C(=O)C(c3ccccc3)=NC23CCCCCC3)cc1` the Potency was “inactive”.
`N#CC1=C(N)Oc2cc(O)ccc2C1C1CCCCC1` (stereo not given) was tested, and the Potency was “inactive”.
With `COc1ccc(OC)c(NC(=O)Cc2cccs2)c1` the Potency was “inactive”.
With `Cc1cc(C)cc(NC(=O)CSc2nc(=O)n(CCN3CCOCC3)c3c2CCC3)c1` the Potency was “inactive”.
With `C(=Nc1ccc(/C=C/c2ccnc3ccccc23)cc1)c1cc2c3c(c1)CCCN3CCC2` the Potency was “inactive”.
With `CCc1ccc2nc3sc(C(=O)Nc4nnc(CC)s4)c(N)c3cc2c1` the Potency was 44.7 µM (active).
In the case of `O=C(c1ccco1)N(Cc1cccs1)c1ccc(O)cc1`, the Potency was “inactive”.
For `OCC(O)C(O)C(O)C(O)C=Nc1ccc(/C=C/c2ccnc3ccccc23)cc1` (stereo not given), the Potency was “inactive”.
For `CCCCOc1ccc(CN2C(=O)C(=O)c3cc(Br)cc(C)c32)cc1OC`, the Potency was “inactive”.
In the case of `O=C(CCS(=O)(=O)c1ccccc1)N(Cc1cccnc1)c1nc2c(F)cccc2s1`, the Potency was “inactive”.
`CN(Cc1ccccc1)c1ccc(/C=C/c2ccnc3ccccc23)cc1` was tested, and the Potency was “inactive”.
With `CC(=O)c1ccc[n+](C(C)CCC(C)[n+]2cccc(C(C)=O)c2)c1` (stereo not given) the Potency was “inactive”.
For `CC1(C)CC(=O)c2cc(C(=O)NCc3ccccc3)c(=O)[nH]c2C1`, the Potency was “inactive”.
In the case of `CCN(CC)c1nc(C#N)nc(OC)n1`, the Potency was “inactive”.
In the case of `Cc1[nH]c2ccccc2c1C(=O)C(=O)N(C)c1ccccc1`, the Potency was “inactive”.
For `CC1(C)Cc2ccccc2-c2c[nH]c(=O)n21`, the Potency was “inactive”.
For `CCOc1n[nH]c(-c2ccccc2)n1`, the Potency was “inactive”.
With `O=C(COC(=O)c1ccccc1OCCOc1ccccc1)Nc1cccc(Br)c1` the Potency was “inactive”.
With `CCOc1cc(C(=O)O)ccc1OCCOc1ccccc1` the Potency was “inactive”.
`CN(C)c1ccc(/C=N\Nc2ccc([N+](=O)[O-])cc2[N+](=O)[O-])cc1Cl` was tested, and the Potency was “inactive”.
For `Cc1ccc2ccc3c(c2n1)NS(=O)(=O)c1ccccc1-3`, the Potency was “inactive”.
For `CCN(CC)c1ccc(/C=C/c2c(C)cnc3ccc(C)cc23)cc1`, the Potency was “inactive”.
`COc1cc2[nH]c(C)c(CCN3CCN(c4ccccc4)CC3)c2cc1OC` was tested, and the Potency was “inactive”.
In the case of `COc1ccc(-c2c(C)c3ccc(O)c(CN4CCN(C)CC4)c3oc2=O)cc1OC`, the Potency was “inactive”.
With `CC1CCCN(C(=O)c2cc(-c3ccco3)nc3ccccc23)C1` (stereo not given) the Potency was “inactive”.
`O=C1C(Cl)=C(Oc2ccccc2)C(=O)c2ccccc21` was tested, and the Potency was 56.2 µM (active).
For `CN(C)CCCn1c(-c2ccc(Cl)cc2)csc1=Nc1ccccc1`, the Potency was “inactive”.
In the case of `C#CCOCCOCCOCCNc1nc(N2CCN(C(=O)[C@H](CCC(=O)O)n3cc(CN)nn3)CC2)nc(N2CCN(C(=O)[C@H](CCC(=O)O)n3cc(CN)nn3)CC2)n1`, the Potency was “inactive”.
In the case of `O=S(=O)(c1cccc(C(F)(F)F)c1)N1CCN(c2nc(-c3cccs3)nc3ccccc23)CC1`, the Potency was “inactive”.
In the case of `COc1ccccc1Nc1cc(C(=O)NCCCN(C)C2CCCCC2)c2ccccc2n1`, the Potency was “inactive”.
For `O=C(C[n+]1ccncc1)c1ccc2c(c1)CCCC2`, the Potency was “inactive”.
`Cc1ccc(Cn2cnc3c(cnn3C(C)(C)C)c2=O)c(F)c1` was tested, and the Potency was “inactive”.
`COc1ccc(CCNc2ncnc3c2cnn3-c2ccc(C)cc2)cc1` was tested, and the Potency was “inactive”.
`CC(C)(C)C1CCC(NC(=O)c2cnn3c2NC(=C2CC2)C=C3C(F)F)CC1` (stereo not given) was tested, and the Potency was “inactive”.
For `CN(C)CCNC(=O)c1ccc(Cl)c2cc3ccccc3nc12`, the Potency was 11.2 µM (active).
`Cc1cc(C)c2nc3nc(C)cc(C)c3c(N)c2c1` was tested, and the Potency was 39.8 µM (active).
For `O=C(c1cnn2c1NC(=C1CC1)C=C2C(F)F)N1CCc2ccccc2C1`, the Potency was “inactive”.
`CCc1c(C)nc2c(OC)cccc2c1Cl` was tested, and the Potency was “inactive”.
With `COc1ccc2c(c1)c(=Cc1ccc(N(C)C)cc1)c1cc(-c3ccccc3)[n+](C)n12` the Potency was 4.47 µM (active).
For `O=C(COC(=O)CCCN1C(=O)c2cccc3cccc(c23)C1=O)NC1CCS(=O)(=O)C1` (stereo not given), the Potency was “inactive”.
For `Cc1ccc(-c2nnc3ccc(SCC(N)=O)nn23)cc1`, the Potency was “inactive”.
For `Cc1ccc(-n2ncc3c(NCCCn4ccnc4)ncnc32)cc1Cl`, the Potency was “inactive”.
For `C[N+](C)(CCCCCC[N+](C)(C)CCCN1C(=O)c2cccc3cccc(c23)C1=O)CCCN1C(=O)c2cccc3cccc(c23)C1=O`, the Potency was 2.51 µM (active).
`O=[N+]([O-])c1ccc(S(=O)(=O)N2CCN(c3nc(-c4ccccc4)nc4ccccc34)CC2)cc1` was tested, and the Potency was “inactive”.
